# Laboratory results published in PubChem BioAssay.
# A number with no mark means an inactive call.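 Rule for the calls: active = GFP response below 50% of the DMSO control; inconclusive = fewer than 70 events counted for a yeast strain; inactive = the rest.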
# Experiment: RPL19A-GFP modulators, yeast TOR pathway, confirmation, cell-based, S. cerevisiae, flow cytometry, cherry picks, mother/daughter gates (AID 2270)
# Details: S. cerevisiae RPL19A-GFP strain, 3 h, at 10 µM, stronger effect = lower value, 100 = same GFP as DMSO wells
row,Compound,GFP response vs DMSO
1,O=C(Nc1cccnc1)c1ccc(-c2ccc(Cl)cc2)o1,97.2%
2,Oc1c(N=Nc2ccccn2)ccc2ccccc12,94.8%
3,Cc1cccn2c(=O)c3cc(C(=O)NCCc4ccccc4)c(=N)n(CCCn4ccnc4)c3nc12,95.8%
4,Cc1ccc(CS(=O)(=O)c2ncc(Cl)c(C(=O)Nc3nnc(C(C)C)s3)n2)cc1,96.2%
5,Oc1ccc2ccccc2c1N=Nc1nccs1,101%
6,Oc1c(CN2CCN(c3ccc(F)cc3)CC2)cc(Cl)c2cccnc12,101%
7,Oc1ccc(Br)cc1/C=N/Nc1ccccn1,93.9%
8,O=C(/C=C/Sc1ncn[nH]1)c1ccc(Cl)cc1,106%
9,C/C(=N\Nc1ncnc2sc(C)c(C)c12)c1ccccn1,194%
10,CC(=O)Nc1ccc(Nc2cc(C)nc3c(-c4ccc(Cl)cc4)c(C)nn23)cc1,94.6%
11,O=C1C=CC(=O)N1c1ccc(N2CCCCC2)cc1,75.5%
12,CCn1c(/C=C/c2ccc([N+](=O)[O-])o2)nc2ccccc2c1=O,144%
13,COc1ccc(C(=O)NC(=S)NNC(=O)CCc2ccccc2)cc1,106%
14,Cc1ccc(-c2noc(CCC(=O)Nc3ccccc3C)n2)cc1,98%
15,Nc1c(C(=O)c2cccs2)sc2nsc(SCCN3CCCCC3)c12,114%
16,Cc1[nH]c(-c2ccccn2)nc(=S)c1Cl,106%
17,CCCCC(=O)O[C@]1(C(=O)CO)CC[C@H]2[C@@H]3CCC4=CC(=O)CC[C@]4(C)[C@H]3[C@@H](O)C[C@@]21C,96.8%
18,Nc1ccccc1SC(C[N+](=O)[O-])c1ccccc1 (stereo not given),93.3%
19,N/C(=N\OC(=O)c1ccccc1Cl)c1ccc(Cl)cc1,101%
20,Cc1[nH][nH]c(=O)c1C(c1ccc(-c2ccc(Cl)cc2)o1)c1c(C)[nH][nH]c1=O,101%

row,Compound,GFP response vs DMSO
1,Cc1ccc(/C=C2/C(=O)ON=C2c2ccccc2)o1,90.4%
2,C[n+]1ccc(/C=C/c2c[nH]c3ccccc23)cc1,107%
3,Cc1cc(O)c(C(=O)/C=C/c2c(F)c(F)c(F)c(F)c2F)c(=O)o1,98.2%
4,Cc1cc(O)ccc1NC(=O)c1ccccc1,98.4%
5,CCOc1ccc(Nc2ccc(C(=O)O)cc2[N+](=O)[O-])cc1,102%
6,O=C1C=CC(=O)N1c1cccc(-c2ccccc2)c1,70.2%
7,Cc1cccc(C)c1NC(=O)C(Cl)C(=O)c1ccccc1 (stereo not given),89.9%
8,O=C(NC(=S)NNC(=O)c1cnccn1)c1ccc(F)cc1,110%
9,CCCc1[nH]nc2c1C(c1ccccc1OC)C(C#N)=C(N)O2 (stereo not given),98%
10,CCCNC(=O)COC(=O)c1ccc(S(=O)(=O)N2CCCC2)cc1,97.2%
11,CC(C)(C)C(=O)NC(=S)NNC(=O)c1ccc(-c2ccccc2)cc1,116%
12,O=C1Oc2ccccc2C(=O)/C1=C/c1ccccc1O,91.3%
13,O=C(Nc1ccccc1)c1nnsc1S(=O)(=O)c1ccc(Cl)cc1,73.3%
14,CCCc1cc(NCc2ccccn2)n2nc(C)c(-c3ccccc3)c2n1,108%
15,Cc1cc(C)nc(S/C=C/C(=O)c2ccccc2)n1,100%
16,Cc1nn2c(NCc3ccccn3)c3c(nc2c1-c1ccccc1)CCC3,106%
17,CC(NCCS(=O)(=O)c1ccc(Cl)cc1)c1cccc(Cl)c1 (stereo not given),95.1%
18,CCCOc1ccc(C(=O)NNC(=S)NC(=O)CC)cc1,126%
19,O=C(c1ccc(Cl)c([N+](=O)[O-])c1)N1CCN(c2ccccc2)CC1,99.4%
20,O=C(c1ccc2c(c1)OCO2)N1CCN(c2ccccc2)CC1,98.2%
